# Rows were chosen to be rich in hits. Some 14% of all compounds tested hit in one or more screens of this group.
# USP28 inh: inhibitors of human USP28 deubiquitinase. AID 1645857, 2021. purified USP28, Ub-rhodamine cleavage fluorescence, 30 min. actives 3% (n = 47,000). inhibition, % at 25 µM
# Target sequence (Q96RU2 whole entry, looked up): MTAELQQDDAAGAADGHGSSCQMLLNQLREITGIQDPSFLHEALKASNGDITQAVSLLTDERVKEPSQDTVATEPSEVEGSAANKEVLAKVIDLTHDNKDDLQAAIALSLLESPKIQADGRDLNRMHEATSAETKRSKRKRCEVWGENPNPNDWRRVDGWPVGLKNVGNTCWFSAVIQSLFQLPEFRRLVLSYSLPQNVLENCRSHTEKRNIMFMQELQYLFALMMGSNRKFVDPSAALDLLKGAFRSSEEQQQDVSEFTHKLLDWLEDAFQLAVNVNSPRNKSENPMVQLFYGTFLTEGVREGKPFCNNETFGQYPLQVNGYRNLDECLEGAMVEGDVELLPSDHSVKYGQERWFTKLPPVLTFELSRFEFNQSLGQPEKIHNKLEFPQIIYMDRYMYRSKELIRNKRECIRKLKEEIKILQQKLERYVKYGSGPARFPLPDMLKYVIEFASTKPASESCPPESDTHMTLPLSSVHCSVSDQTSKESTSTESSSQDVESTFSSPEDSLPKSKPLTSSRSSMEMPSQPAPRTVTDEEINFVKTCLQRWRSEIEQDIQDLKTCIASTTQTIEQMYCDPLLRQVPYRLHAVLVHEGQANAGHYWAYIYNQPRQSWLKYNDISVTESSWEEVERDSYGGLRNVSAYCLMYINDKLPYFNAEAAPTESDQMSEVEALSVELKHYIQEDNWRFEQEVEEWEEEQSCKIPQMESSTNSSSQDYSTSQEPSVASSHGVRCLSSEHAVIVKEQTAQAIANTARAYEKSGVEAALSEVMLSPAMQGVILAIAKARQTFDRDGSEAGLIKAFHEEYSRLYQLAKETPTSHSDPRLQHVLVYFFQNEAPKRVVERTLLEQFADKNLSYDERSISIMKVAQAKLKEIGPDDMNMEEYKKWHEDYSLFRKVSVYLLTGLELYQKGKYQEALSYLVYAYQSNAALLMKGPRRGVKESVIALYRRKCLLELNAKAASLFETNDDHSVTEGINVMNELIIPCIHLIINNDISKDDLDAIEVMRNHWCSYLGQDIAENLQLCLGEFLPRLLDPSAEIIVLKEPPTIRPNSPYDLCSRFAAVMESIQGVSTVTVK
# USP30 inh: inhibitors of human USP30 deubiquitinase; inhibition, % at 25 µM; Ubiquitin carboxyl-terminal hydrolase 30 (Homo sapiens), Q70CQ3; AID 1645860, 2021; purified USP30, Ub-rhodamine cleavage fluorescence; actives 5.3% (n = 47,000)
# USP8 block: inhibitors of human USP8 deubiquitinase. actives 4.2% (n = 47,000). inhibition, % at 20 µM. purified USP8, Ub-rhodamine cleavage fluorescence, 30 min
# USP17 inh: inhibitors of human USP17 deubiquitinase; AID 1645855, 2021; inhibition, % at 50 µM; purified USP17, Ub-rhodamine cleavage fluorescence, 3 h; Ubiquitin carboxyl-terminal hydrolase 17-like protein 5 (Homo sapiens), A8MUK1; actives 6.5% (n = 47,000)
# Starred values were filed as active, the others as inactive. Rule as the data show it: active = inhibition above about 30%; inactive = the rest.
SMILES,USP28 inh,USP30 inh,USP8 block,USP17 inh
CCOC(=O)c1cnc(Nc2ccccc2OCC)c2ccccc12,-34,-110,60*,-14
O=C(COc1ccc(C2CCCCC2)cc1)Nc1ccc(-c2nn3cnnc3s2)cc1,45*,66*,33*,72*
CC(=O)N1C[C@H]2[C@@H](C1)c1ccccc1[C@@H]2NC(=O)c1cccc(N(C)C)c1,-1,-5,-32,0
CSc1nc2n(n1)C(c1cccnc1)C(C(=O)Nc1ccc(F)cc1)=C(C)N2 (stereo not given),5,14,1,12
COc1ccc(NC(=O)c2oc3ccccc3c2COc2ccccc2)cc1S(=O)(=O)N1CCCCC1,-6,0,-6,4
CCOc1ccc(CN2C(=O)c3ccccc3C2C(=O)NCc2ccccc2OC)cc1 (stereo not given),15,33*,17,40*
CC1(C(=O)NC2CCCC2)Cn2c(nc3ccccc32)C(=O)N1CCc1ccccc1 (stereo not given),2,36*,20,9
O=C(NCCc1ccccn1)c1cc(-c2ccc(Br)cc2)n[nH]1,12,34*,20,80*
Cc1ccc(NC(=O)CSc2nc(C)nc3c2oc2ccccc23)c(C)c1,8,32*,-2,26
O=C(Cc1nnc(-c2cnccn2)o1)NCc1ccccc1Cl,1,13,1,1
O=C(NCc1cc(F)cc(F)c1)c1c(O)c2cnn(Cc3ccccc3)c2[nH]c1=O,1,7,17,11
COc1ccc(S(=O)(=O)N2CCCCCC2)cc1NC(=O)c1cc(F)cc(F)c1,-3,8,7,-1
Cc1ccc(NC(=O)NCC2CCN(CCc3ccccc3)C2)c(C)c1 (stereo not given),-2,-11,1,-9
Cc1cccc(NC(=O)CSc2nnc(CNc3ccc(Cl)cc3)n2C)c1C,0,-5,44*,-2
COc1cccc2cc(C(=O)C3=C(O)C(=O)N(CCCN(C)C)C3c3ccco3)oc12 (stereo not given),9,0,44*,22
COc1ccc(CN[C@H]2[C@H](O)[C@H](O)C[C@@H]2c2cncnc2)cn1,20,-19,35*,-6
O=C1N(Cc2ccc(F)cc2)CCN1c1ccc2c(c1)OCO2,48*,20,12,11
COc1cc(NC(=O)CSc2nc3ncccc3o2)ccc1Cl,1,-82,85*,47*
Cc1cc(C(=O)COC(=O)c2ccc[nH]c2=O)c(C)n1-c1ccc2c(c1)OCO2,0,-30,30*,67*
Cn1c(SCCOc2ccc(Cl)cc2)nnc1-c1ccc2c(c1)OCCO2,27,54*,10,18
O[C@H]1[C@H](NCc2cccc(C(F)(F)F)c2)[C@@H](c2cncnc2)C[C@H]1O,28,-15,61*,-13
CCN1CCN(C(c2cc(OC)c(OC)c(OC)c2)c2sc3ncnn3c2O)CC1 (stereo not given),-2,7,9,-16
CCc1ccc(NS(=O)(=O)c2ccc(-c3cnc(C)o3)cc2)cc1,9,6,6,5
C[C@@H](NC(=O)[C@H](Cc1ccccc1)NC(=O)[C@H](Cc1ccccc1)n1c(=O)[nH]c2ccccc2c1=O)C(=O)O,12,5,-19,4
O=C(NCc1ccc2c(c1)OCO2)c1c(O)c2cnn(Cc3ccccc3)c2[nH]c1=O,-3,0,57*,7
SMILES,USP28 inh,USP30 inh,USP8 block,USP17 inh
COc1ccccc1NS(=O)(=O)c1c[nH]c2ccc([N+](=O)[O-])cc12,-5,1,3,-24
O=C(Nc1ccc2c(c1)CCC2)C1Cc2ccccc2O1 (stereo not given),22,-1,1,17
COc1ccc(CN2CCCC(c3cccc(-c4cccc(C(N)=O)c4)n3)C2)cc1 (stereo not given),13,7,7,0
CCn1c(CCNC(=O)c2ccc(Cl)cc2)nc2cccnc21,-65,-392,-30,-101
Cc1c(C(=O)N2CCC(Cc3ccccc3)CC2)oc2c1C(=O)CCC2,20,33*,10,18
COc1cccc(NC(=O)CC2C(=O)N(Cc3cccnc3)c3nc4ccccc4n32)c1 (stereo not given),11,-9,13,-10
Cc1cc(C)c(NC(=O)Cn2c(=O)n(CCC(=O)NCc3ccc4c(c3)OCO4)c(=O)c3sccc32)c(C)c1,49*,27,27,75*
N#Cc1nc(-c2ccc(COc3ccccc3)o2)oc1N1CCN(C(=O)c2ccco2)CC1,0,-20,8,0
O=C(Nc1ccc(Br)c(C(=O)c2ccccc2)c1)c1ccc(S(=O)(=O)N2CCc3ccccc3C2)cc1,4,9,-11,8
Cc1c(C#N)c2ccccc2n1CC(=O)NCc1ccc2c(c1)OCO2,32*,22,60*,40*

# Source: PubChem
